Rows were chosen to be rich in hits. Some 0.84% of all compounds tested hit in one or more screens of this group.
SRC3 TRFRET art = TR-FRET detection interference compounds, artefact control for PPARgamma SRC-3 recruitment agonists, biochemical, TR-FRET ratio; TR-FRET artefact counter-screen, PPARgamma/SRC-3 format; hits give high values; TR-FRET ratio at 8 µM; hit rate 0.39% among 99,000
PPARg SRC1 recr = PPARgamma agonists recruiting SRC-1 coactivator, primary screen, biochemical | activation, % at 8 µM | PPARgamma-SRC-1 coactivator recruitment biochemical assay | hit rate 0.41% among 200,000 | Peroxisome proliferator-activated receptor gamma (Homo sapiens), P37231; in the data active means activation above about 19%;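 further: 0% = DMSO and 100% = reference agonist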
Target sequence (P37231 whole entry, looked up): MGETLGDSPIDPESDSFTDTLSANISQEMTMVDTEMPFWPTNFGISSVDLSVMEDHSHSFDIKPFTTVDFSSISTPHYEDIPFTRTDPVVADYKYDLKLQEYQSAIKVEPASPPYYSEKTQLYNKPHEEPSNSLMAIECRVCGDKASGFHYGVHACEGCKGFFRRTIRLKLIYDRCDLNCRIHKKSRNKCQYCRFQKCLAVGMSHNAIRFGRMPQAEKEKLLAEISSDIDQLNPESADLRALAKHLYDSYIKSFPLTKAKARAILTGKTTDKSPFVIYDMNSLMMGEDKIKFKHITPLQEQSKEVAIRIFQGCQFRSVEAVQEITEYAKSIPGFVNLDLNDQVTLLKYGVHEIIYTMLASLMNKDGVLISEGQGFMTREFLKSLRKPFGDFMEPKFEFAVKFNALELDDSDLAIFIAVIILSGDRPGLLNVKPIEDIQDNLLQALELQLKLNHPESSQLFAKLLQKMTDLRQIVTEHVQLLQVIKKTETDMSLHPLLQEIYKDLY
PPARg SRC3 recr = PPARgamma agonists recruiting SRC-3 coactivator, primary screen, biochemical; AID 731, 2007; hit rate 0.26% among 200,000; biochemical PPARgamma/SRC-3 coactivator recruitment assay; activation, % at 8 µM; Peroxisome proliferator-activated receptor gamma (Homo sapiens), P37231; in the data active means activation above about 23%;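 further: 0% = DMSO and 100% = reference agonist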
SRC1 TRFRET art = TR-FRET detection interference compounds, primary screen, artefact control for PPARgamma SRC-1 recruitment agonists, biochemical, TR-FRET emission ratio | TR-FRET detection artefact counter-screen; hits give high values | TR-FRET ratio at 8 µM | hit rate 0.34% among 99,000 | AID 1051, 2008; in the data active means TR-FRET ratio above about 2300
TR-FRET SRC-2 ct = TR-FRET signal artefacts, primary screen, artefact control for PPARgamma SRC-2 agonist project, biochemical | TR-FRET artefact counter-screen; hits give high values | AID 1049, 2008 | TR-FRET ratio at 8 µM | hit rate 0.4% among 200,000
PPARg SRC2 recr = agonists of PPARg-SRC-2 recruitment, primary screen, biochemical, HTS. PPARgamma LBD-SRC-2 recruitment. activation, % at 8 µM. hit rate 0.34% among 200,000. AID 1032, 2008; in the data active means activation above about 22%;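 further: 0% = vehicle and 100% = reference agonist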
* = called active by the depositor. Unless noted, no stated cut-off is given here; in the data, active means TR-FRET ratio above about 2000; inactive means the rest.

How did O=C(CSc1ncnc2c1nnn2Cc1ccccc1F)N1CCN(c2ccccc2)CC1 do in these assays?
PPARg SRC1 recr: 3; PPARg SRC3 recr: -4; TR-FRET SRC-2 ct: 2938*; PPARg SRC2 recr: 67*

What do the screens show for `O=C(c1ccccc1)N1N=C(c2ccccc2)CC1c1ccccc1[N+](=O)[O-]` (centres undefined)?
SRC3 TRFRET art: 1426; PPARg SRC1 recr: 1; PPARg SRC3 recr: 1; SRC1 TRFRET art: 1793; TR-FRET SRC-2 ct: 1571; PPARg SRC2 recr: 7

Results for CN(C)S(=O)(=O)c1cccc(NC(=O)c2cc(-c3cccs3)nc3ccccc23)c1 ?
SRC3 TRFRET art: 2449*; PPARg SRC1 recr: 0; PPARg SRC3 recr: 7; SRC1 TRFRET art: 2272; TR-FRET SRC-2 ct: 2036*; PPARg SRC2 recr: -6

How did CN(C)S(=O)(=O)c1ccc(Cl)c(NC(=O)CSc2nnnn2-c2ccc(O)cc2)c1 do in these assays?
SRC3 TRFRET art: 1580; PPARg SRC1 recr: 7; PPARg SRC3 recr: 1; SRC1 TRFRET art: 2160; TR-FRET SRC-2 ct: 2002*; PPARg SRC2 recr: -3

Results for O=C(CSc1ccc(-c2ccco2)nn1)NCc1ccccc1Cl ?
SRC3 TRFRET art: 1557; PPARg SRC1 recr: 3; PPARg SRC3 recr: 6; SRC1 TRFRET art: 2338*; TR-FRET SRC-2 ct: 1506; PPARg SRC2 recr: 6

What do the screens show for `CC(=O)N1N=C(c2cccs2)CC1c1ccc(C)o1` (centres undefined)?
SRC3 TRFRET art: 1805; PPARg SRC1 recr: 11; PPARg SRC3 recr: 1; SRC1 TRFRET art: 2339*; TR-FRET SRC-2 ct: 1750; PPARg SRC2 recr: 4

Results for Cc1cc2cc(CNC(=O)Nc3ccc(Cl)c(Cl)c3)ccc2n1C ?
SRC3 TRFRET art: 1886; PPARg SRC1 recr: 7; PPARg SRC3 recr: 8; SRC1 TRFRET art: 2614*; TR-FRET SRC-2 ct: 1781; PPARg SRC2 recr: 10

Results for CS(=O)(=O)c1nc(-c2ccccc2)cc(-c2ccccc2)c1C#N ?
PPARg SRC1 recr: 6; PPARg SRC3 recr: -2; TR-FRET SRC-2 ct: 1773; PPARg SRC2 recr: -2

What do the screens show for `O=C1CCC(C(=O)N2CCCC(C(=O)c3ccc4c5c(cccc35)CC4)C2)=NN1` (centres undefined)?
SRC3 TRFRET art: 1674; PPARg SRC1 recr: 8; PPARg SRC3 recr: 3; SRC1 TRFRET art: 1637; TR-FRET SRC-2 ct: 1746; PPARg SRC2 recr: 7

Results for COc1cccc(/C=N/NC(=O)c2csc(-n3nc(C)cc3C(F)(F)F)n2)c1 ?
PPARg SRC1 recr: 4; PPARg SRC3 recr: 27*; TR-FRET SRC-2 ct: 1596; PPARg SRC2 recr: 9

How did NS(=O)(=O)c1ccc(CNC(=S)Nc2ccc(F)c(Cl)c2)cc1 do in these assays?
SRC3 TRFRET art: 1772; PPARg SRC1 recr: 2; PPARg SRC3 recr: -1; SRC1 TRFRET art: 1672; TR-FRET SRC-2 ct: 1378; PPARg SRC2 recr: 5

What do the screens show for `Fc1ccc(Nc2ccnc(Nc3ccc(F)cc3)n2)cc1`?
SRC3 TRFRET art: 1363; PPARg SRC1 recr: -6; PPARg SRC3 recr: -6; SRC1 TRFRET art: 1576; TR-FRET SRC-2 ct: 1350; PPARg SRC2 recr: -3

How did Cc1ccc(C(=O)Nc2ccc(Oc3ccc(C(=O)O)c(C(=O)O)c3)cc2)cc1C do in these assays?
PPARg SRC1 recr: 6; PPARg SRC3 recr: 1; TR-FRET SRC-2 ct: 1940; PPARg SRC2 recr: 22*

Results for Cc1cccc(N(CC(=O)NCc2ccc(F)cc2)C(=O)c2csnn2)c1C ?
SRC3 TRFRET art: 1736; PPARg SRC1 recr: 6; PPARg SRC3 recr: -3; SRC1 TRFRET art: 1950; TR-FRET SRC-2 ct: 1522; PPARg SRC2 recr: 1

How did Cc1cccc(N/C=C(\[N+](=O)[O-])S(=O)(=O)c2ccccc2)c1C do in these assays?
SRC3 TRFRET art: 1524; PPARg SRC1 recr: -5; PPARg SRC3 recr: 0; SRC1 TRFRET art: 1989; TR-FRET SRC-2 ct: 1655; PPARg SRC2 recr: 4

What do the screens show for `CNCc1ccccc1Sc1ccc(O)c(O)c1`?
SRC3 TRFRET art: 1632; PPARg SRC1 recr: 5; PPARg SRC3 recr: 2; SRC1 TRFRET art: 1833; TR-FRET SRC-2 ct: 1461; PPARg SRC2 recr: -1

What do the screens show for `CCc1ccc(N(C(=O)c2csnn2)C(C(=O)NC(C)(C)C)c2cccnc2)cc1` (centres undefined)?
SRC3 TRFRET art: 1691; PPARg SRC1 recr: 0; PPARg SRC3 recr: -2; SRC1 TRFRET art: 1763; TR-FRET SRC-2 ct: 2266*; PPARg SRC2 recr: 23*

Results for CCOC(=O)CSc1c(-c2ccc(Cl)cc2)[nH]c2ccccc12 ?
SRC3 TRFRET art: 2441*; PPARg SRC1 recr: 14; PPARg SRC3 recr: 12; SRC1 TRFRET art: 2190; TR-FRET SRC-2 ct: 1904; PPARg SRC2 recr: 15

How did CN1COc2ccc3ccccc3c2C1 do in these assays?
SRC3 TRFRET art: 1585; PPARg SRC1 recr: -19; PPARg SRC3 recr: -1; SRC1 TRFRET art: 1673; TR-FRET SRC-2 ct: 1274; PPARg SRC2 recr: -3

How did NC(=S)NN=C1c2cc(S(=O)(=O)N3CCOCC3)ccc2-c2ccc(S(=O)(=O)N3CCOCC3)cc21 do in these assays?
SRC3 TRFRET art: 1632; PPARg SRC1 recr: -2; PPARg SRC3 recr: 4; SRC1 TRFRET art: 2316*; TR-FRET SRC-2 ct: 1605; PPARg SRC2 recr: 6

What do the screens show for `Cc1ccc(CNC(=O)CSc2c3c(nc4ccc(Cl)cc24)CCCC3)o1`?
PPARg SRC1 recr: 13; PPARg SRC3 recr: 19; TR-FRET SRC-2 ct: 1885; PPARg SRC2 recr: 16

Results for CCc1c(C)nc(SCC(=O)N2CCCCC2C)[nH]c1=O (centres undefined) ?
SRC3 TRFRET art: 1816; PPARg SRC1 recr: 8; PPARg SRC3 recr: 1; SRC1 TRFRET art: 1755; TR-FRET SRC-2 ct: 1563; PPARg SRC2 recr: -7

How did Cc1cc(C(=O)N/N=C/c2ccc(O)c([N+](=O)[O-])c2)n[nH]1 do in these assays?
SRC3 TRFRET art: 1716; PPARg SRC1 recr: 4; PPARg SRC3 recr: 8; SRC1 TRFRET art: 2220; TR-FRET SRC-2 ct: 1578; PPARg SRC2 recr: 9

What do the screens show for `CSc1ccc(/C=C/C(=O)c2ccc(NC(=O)Cc3ccccc3)cc2)cc1`?
PPARg SRC1 recr: 5; PPARg SRC3 recr: 10; TR-FRET SRC-2 ct: 2038*; PPARg SRC2 recr: 3

Results for CCn1c(C)cc(/C=C2\NC(=O)N(CC(=O)Nc3ccc(F)cc3)C2=O)c1C ?
SRC3 TRFRET art: 1608; PPARg SRC1 recr: 10; PPARg SRC3 recr: 5; SRC1 TRFRET art: 2342*; TR-FRET SRC-2 ct: 1533; PPARg SRC2 recr: 13

What do the screens show for `O=C(N=Nc1c(O)n(Cc2ccccc2)c2ccccc12)c1ccc(O)cc1`?
SRC3 TRFRET art: 1586; PPARg SRC1 recr: -2; PPARg SRC3 recr: 5; SRC1 TRFRET art: 2013; TR-FRET SRC-2 ct: 1573; PPARg SRC2 recr: 9

How did CCN(CC)c1ccc(NC(=O)c2ccccc2)cc1S(=O)(=O)Nc1ccccc1OC do in these assays?
SRC3 TRFRET art: 2080*; PPARg SRC1 recr: 6; PPARg SRC3 recr: 3; SRC1 TRFRET art: 2017; TR-FRET SRC-2 ct: 1639; PPARg SRC2 recr: -5

How did C=CCn1c(NCc2cc(C)ccc2O)nc2ccccc21 do in these assays?
PPARg SRC1 recr: 8; PPARg SRC3 recr: 3; TR-FRET SRC-2 ct: 1758; PPARg SRC2 recr: 19
